From PubChem BioAssay
Rows were chosen to be rich in hits. Some 2.7% of all compounds tested hit in one or more screens of this group.
Nrf2 inh: Nrf2 qHTS screen for inhibitors; A549 ARE-Fluc reporter, luciferase luminescence, 18-24 h; Potency, µM (titrated, usually from 46 µM), for inactives: at the top dose activity change, negative = inhibition, hits mostly inhibitors; 360,000 compounds, 2.1% hits; AID 504444, 2011; further: potency means the concentration at half of the fitted maximal effect; on the % scale 0 is the no-effect control and ±100 the full control effect; nearly all actives have a fitted effect of over 60% in size
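Nrf2 activity is the BugLite luminescence, read 15 min after reagent at room temperature, following CellTiter-Fluor cytotoxicity readout (30 min, 37C). Compound titrations were applied for 18-24 h to 5000 A549 ARE_Fluc cells/well in 5% FBS OPTI-MEM.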
Nrf2 activator: qHTS of Nrf2 Activators; 410,000 compounds, 0.31% hits; Potency, µM (doses to about 46.1 µM), without a hit: at the highest dose activation, most hits filed as activators; AREc32 ARE-luciferase reporter (MCF7-derived line), luminescence, 24 h; further: potency means the concentration at half of the fitted maximal effect; % of control where 0% means no effect; nearly all actives have a fitted effect of over 65% in size
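AREc32 cells carrying an ARE-driven firefly luciferase reporter were seeded at 1000 cells/well in OPTI-MEM with 5% FBS, then exposed to compound for 24 hr at 37 deg C. Luminescence was read with Steady-Glo after 30 min at RT.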
LDHA inh: qHTS assay for inhibitors of human lactate dehydrogenase; activity change, % (values are at about 110 or 230 µM); AID 1347041, 2019; purified LDHA, NADH/diaphorase-resazurin fluorescence; stronger effect = lower value; 480,000 compounds, 0.15% hits; in the data active means activity change below about -30%; inconclusive means mostly about -25% to -30%;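 further: plate controls were DMSO wells for no effect and wells without enzyme for full effect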
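Human LDH5 (2 nM) was incubated with 0.06 mM NADH and 0.2 mM pyruvate for 5 min at room temperature in Tris pH 7.4. Remaining NADH was coupled through diaphorase/resazurin, and resorufin fluorescence was read at 0 and 20 min.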
ALOX12 inh: Primary qHTS assay for inhibitors of human arachidonate 12S-lipoxygenase (ALOX12): Round 2; Potency, µM (series often up to 108 µM), for the others: at the top dose activity change, negative = inhibition, actives largely listed as inhibitors; purified 12hLO, xylenol orange hydroperoxide absorbance; 580,000 compounds, 1.1% hits; further: potency means the concentration at half of the fitted maximal effect; on the % scale 0 is the no-effect control and ±100 the full control effect
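Hydroperoxide product was detected by ferrous iron/xylenol orange as the 573 to 405 nm absorbance ratio. Arachidonic acid at 40 uM (final) was turned over for 30 min at room temperature by 150 nM human 12hLO, pH 7.0 Hepes buffer, after 15 min compound preincubation.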
A549 tox: Nrf2 qHTS screen for inhibitors: counterscreen for cytotoxicity | A549 ARE-Fluc cells, CellTiter-Fluor viability, 18-24 h | AID 504648, 2011 | 390,000 compounds, 0.16% hits | Potency, µM (series often up to 46 µM), inactives show top-dose activity change, negative = cytotoxicity, hits mostly inhibitors; further: potency means the concentration at half of the fitted maximal effect; on the % scale 0 is the no-effect control and ±100 the full control effect
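Cytotoxicity counterscreen: CellTiter-Fluor fluorescence was measured in A549 ARE_Fluc cells after 18-24 h of compound exposure in a concentration series. The subsequent BugLite luminescent read reports ARE-luciferase activity.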
ERG-DNA inh: qHTS for Small Molecule Inhibitors of the ERG Ets/DNA interaction. Transcriptional regulator ERG (Homo sapiens), P11308. fluorescence polarization, His-ERG Ets domain / labelled DNA. Potency, µM (top dose mostly 76.9 µM), without a hit: at the top dose FP activity, negative = inhibition, actives largely listed as inhibitors. 370,000 compounds, 0.028% hits. AID 624246, 2012; active means well fitted inhibition curve with a large enough effect in the polarisation, with a control signal flat; inconclusive means small, poorly fitted or top-dose-only effect, or effect the other way, or a change in a side signal; inactive means no such curve, though single readings can be large or run the other way; the % refers to the polarisation;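 further: polarization taken with two DNA probes labelled with fluorescein and Texas red; potency means the concentration at half of the fitted maximal effect; % of control where 0% means no effect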
Target sequence (P11308 whole entry, looked up, the tested form may be a part): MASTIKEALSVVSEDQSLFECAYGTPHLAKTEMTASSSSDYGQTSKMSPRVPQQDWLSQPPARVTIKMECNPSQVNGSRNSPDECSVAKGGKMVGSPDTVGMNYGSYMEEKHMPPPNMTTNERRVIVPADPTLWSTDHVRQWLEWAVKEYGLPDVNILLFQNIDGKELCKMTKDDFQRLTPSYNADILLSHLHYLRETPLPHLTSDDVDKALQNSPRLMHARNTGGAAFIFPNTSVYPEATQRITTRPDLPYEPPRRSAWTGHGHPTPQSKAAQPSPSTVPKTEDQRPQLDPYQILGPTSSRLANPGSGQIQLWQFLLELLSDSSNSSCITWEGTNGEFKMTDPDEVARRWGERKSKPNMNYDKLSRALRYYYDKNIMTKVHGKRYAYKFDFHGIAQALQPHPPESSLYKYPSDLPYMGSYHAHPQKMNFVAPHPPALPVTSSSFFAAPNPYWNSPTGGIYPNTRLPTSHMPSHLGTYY
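His-tagged ERG Ets domain (1 uM in the protein solution; 300mM KCl, 50mM Tris-HCl, 1mM EDTA, 1mM DTT, pH 7.5) received compound, then a probe mix of 5 nM fluorescein-DNA and 100nM Texas-615-DNA. Fluorescence polarization was read for both dyes.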
Active calls of the source: *; ? = inconclusive; nt = no result shown; [ ] = another dose, or the depositor's remark. Unless noted, the call rests on the fitted dose curve; in most records, active means well fitted curve in the direction sought with a large enough effect; inconclusive means small, poorly fitted or top-dose-only effect, or another doubt; inactive means no such curve, though single readings can be large; an effect the other way counts as inactive or inconclusive.

SMILES	Nrf2 inh	Nrf2 activator	LDHA inh	ALOX12 inh	A549 tox	ERG-DNA inh
O=C(/C=C/c1ccccc1)c1cc2cc(Br)ccc2oc1=O	nt	nt	2	-10%	nt	nt
O=C(O)C1=C[C@@H](c2ccc(Br)cc2)C[C@@H](OCc2ccc(CO)cc2)O1	-4%	0%	-6	?	7%	-1%
Cc1cccc(C(=O)NC(=S)NNC(=O)c2ccc(Cl)cc2)c1	?	0%[9.22 µM]	-3	28µM*	-11%	1%
COc1ccc(Cl)cc1NC(=O)C1COc2ccccc2O1 (stereo not given)	3%	3.5µM*	0	?	0%	6%
Cc1cccc(NC(=O)c2ccc3c(c2)NC(=O)CS3)c1	nt	nt	4	?	nt	nt
COc1ccc(S(=O)(=O)N2CCN(c3ccccn3)CC2)cc1OC	?	0%	-8	9%	2%[1.84 µM]	-4%
O=C1C(=Cc2cccc(Cl)c2)CCc2ccccc21	nt	?	3	0%	nt	nt
CN(C)c1ccc(/C=C/c2ccc3ncccc3c2)cc1	nt	nt	17	nt	nt	nt
CCNC(=S)N/N=C1\CCCCc2ccccc21	17%	4%	4	?	7%	-20%
Cc1cc(C)c2c(N)c(-c3nc4ccccc4[nH]3)sc2n1	23%	29%	-5	2%	12%	-6%
S=C(NCCc1ccccc1)N/N=C/c1c(Cl)cccc1Cl	5%	2%	-2	40µM*	15%	0%
Cc1cccc(N2CCN(C(=O)COc3ccc4c(C)cc(=O)oc4c3C)CC2)c1C	16µM*	0%	0	?	-8%	6%
COc1ccc(OCc2ccc(C(=O)O)o2)cc1	nt	nt	0	?	nt	nt
O=C(Cc1cccs1)N1CCN(c2cc(C(F)(F)F)ncn2)CC1	nt	nt	nt	35µM*	nt	nt
COc1ccc(-n2c(COc3cccc(C)c3)n[nH]c2=S)cc1	-17%	0%	-7	8.9µM*	-2%	-10%
CCCCCCc1ccc(C(=O)Oc2ccc(Cl)cc2)cc1	nt	nt	4	10%	nt	nt
Cc1ccsc1[C@@H]1CCN(Cc2ccc(C#CC(C)(C)O)cc2)C[C@H]1O	nt	nt	nt	45µM*	nt	nt
O=C(CN1CCN(S(=O)(=O)c2ccccc2)CC1)Nc1cccc(C(F)(F)F)c1	-17%	-1%	4	-17%	-10%	3%
Cc1nn(-c2ccccc2)c(Cl)c1C(=O)OC(C)C(=O)NC(=O)NC1CCCCC1 (stereo not given)	?	2%	1	?	-12%	-12%
CC(Oc1ccc2ccc(=O)oc2c1)C(=O)N(C(C)C)C(C)C (stereo not given)	nt	nt	0	?	nt	nt
CC(=O)N1c2ccc(S(=O)(=O)N3CCC(C(=O)N4CCCC(C)C4)CC3)cc2CC1C (stereo not given)	16µM*	0%	-2	2%	-8%	14%
NC(=S)N/N=C1\CC(c2ccc3c(c2)OCCO3)Oc2ccc(F)cc21 (stereo not given)	-23%	0%	-8	?	-8%	2%
COc1ccc(C(=O)NC(=S)Nc2ccccc2N2CCCCC2)cc1[N+](=O)[O-]	0%	7%	0	40µM*	-3%	-7%
Cc1nc(SCC(=O)Nc2ccc(F)cc2)c(C#N)c(C)c1CC(=O)c1ccc(Br)cc1	13µM*	0%	-6	-25%	12µM*	-13%
COc1ccc(C(CC(=O)NCc2ccco2)c2ccc(F)cc2)cc1 (stereo not given)	1%	-1%	0	-13%	-18%	2%
SMILES	Nrf2 inh	Nrf2 activator	LDHA inh	ALOX12 inh	A549 tox	ERG-DNA inh
COc1ccc(-c2cc3nc(-c4ccccc4)cc(N4CCCC(O)C4)n3n2)cc1 (stereo not given)	13µM*	-4%	0	-5%	?	6%
COCCN1Cc2cccc(C(=O)Nc3ccccc3C(=O)OC)c2C1=O	nt	nt	3	2%	nt	nt
COc1ccc(OC)c(C2CC(=O)N3CN(c4ccccc4F)CSC3=C2C#N)c1 (stereo not given)	-1%	0%	6	?	1%	8%
O=C(CSc1ccc2ccccc2n1)NCCc1ccc(Cl)cc1	nt	nt	-2	?	nt	nt
CCN1CCN(c2oc(-c3ccccc3F)nc2C#N)CC1	nt	nt	-31*	?	nt	nt
Cn1c(=O)c2c(SCC(=O)Nc3ccc4c(c3)OCCO4)nc(CC(C)(C)C)nc2n(C)c1=O	7.3µM*	0%	-2	-8%	?	-2%
CCc1cccc(-n2c(C)nc3c(cnn3-c3ccc(C)c(C)c3)c2=O)c1	?	1%	-1	-27%	14%	-2%
CCOc1ccc(NC(=O)C2CCCN(c3nn4cc(-c5ccc(OC)cc5)nc4s3)C2)cc1 (stereo not given)	7.3µM*	-1%	1	-15%	-1%	2%
COc1cc(C2CC(=O)Nc3c(-c4ccccc4)nsc32)c(OC)c2c1OCO2 (stereo not given)	nt	nt	-8	6%	nt	nt
CCCc1cc(=O)oc2cc(OCC(=O)OC)ccc12	nt	nt	-1	19%	nt	nt
C/C(=N/Nc1ccc(S(=O)(=O)Nc2ccc(C)cc2C)cc1[N+](=O)[O-])c1ccc(Cl)s1	nt	nt	-4	?	nt	nt
O=C(Nc1nccs1)[C@@H]1C[C@@H](c2cccc(C(F)(F)F)c2)N(CC2CCOCC2)C1	nt	nt	nt	38%[176 µM]	nt	nt
S=c1[nH]cc2cnccn12	nt	0%	-1	8.9µM*	nt	nt
CCOC(=O)c1ccc(N2C(=O)c3n[nH]c(-c4ccco4)c3C2c2ccc(OCC)cc2)cc1 (stereo not given)	18µM*	-4%	-10	?	?	0%
Cc1cc(NC(=O)CN2CCCCC2)no1	3%	-1%	-32*	?	4%	1%
CSC(=S)N/N=C(\C)c1ccc(Br)cc1	17%	?	4	45µM*	2%	-10%
COc1ccc(CC(=O)OCC(=O)Nc2ncc(Cl)c(C)c2Cl)cc1	?	0%	11	11µM*	16%	12%
CCn1nc(C(=O)OCc2nc(-c3cccc(OC)c3)no2)c2ccccc2c1=O	nt	nt	2	-12%	nt	nt
CC(C)CS(=O)(=O)c1oc(-c2ccc(F)cc2)nc1S(=O)(=O)c1ccccc1	23µM*	-6%	-4	2%	?	-3%
Cc1ccc(/C=C/c2onc(C)c2S(=O)(=O)N2CCC(C(=O)N3CCC(C)CC3)CC2)cc1	nt	nt	-1	-27%	nt	nt
